This passage reports survival results from PubChem BioAssay AID463173 (ICCB-Longwood Screening Facility, Harvard Medical School, 2010).

Among all 52,000 compounds or so, about 1,700 (3.3%) were called active. Rule as the data show it: active = survival mostly below about 52% (no sharp cut-off); inactive = mostly above about 56%. Only a selection was taken, and actives are over-represented in it overall.

The test relates to Wild type. Briefly: growth inhibition of S. aureus wild type versus tarO mutant, primary screen, teichoic acid synthesis inhibitors, RN4220, OD600 (AID 463173). The note with it: S. aureus RN4220 wild type/DeltatarO growth, OD600, 18 h, hits give low values, screened at 18.75 µg/mL (by protocol).
With `CN(C)c1ccc(/C=C/c2nc(-c3ccccc3O)n(-c3ccccc3)n2)cc1`, the survival was 46% (inactive).

In the case of `Cc1cccc(OCC(=O)N(Cc2cccs2)c2ccc(Cl)cc2)c1C`, the survival was 79% (inactive).

For the compound `CC1CCN(C(=O)CSc2c3c(nc4ccc(Cl)cc24)CCCC3)CC1`, the survival is -1% (active).

Take `COc1ccc(C2=C(Nc3ccc(C)cc3C)c3ccccc3C2=O)cc1`: the survival was 76% (inactive).

Turning to `Cc1c(Cl)cccc1Nc1nn2c(=O)c3ccc(C(=O)NCCC4=CCCCC4)cc3nc2s1`, the survival was 74% (inactive).

As for `CCNC(=O)c1sc2ccccc2c1Cl`, the survival is 124% (inactive).

With `CCC(Sc1nc(-c2ccccc2F)nc2c1Cc1c(CO)cnc(C)c1O2)C(=O)Nc1cc(C)ccc1C` (stereo unspecified), the survival was 87% (inactive).

As to `COc1ccc(OCCn2c(C(C)Oc3ccccc3)nc3ccccc32)cc1` (stereo unspecified), the survival was 72% (inactive).

As to `Cc1ccccc1Cn1cnc2nc3c(cc2c1=O)CC(C)CC3` (stereo unspecified), the survival is 0% (active).

Consider `CCCN(C(=O)CCc1nc(-c2ccc(OC)cc2)no1)c1ccccc1F`, for which the survival was 0% (active).

As to `CCc1ccc(-c2nc(CN3CCCC(C(=O)NCc4ccc(C)cc4)C3)c(C)o2)cc1` (stereo unspecified), the survival was 88% (inactive).

`Cc1ccc2[nH]cc(C(c3ccccc3)c3ccc(Cl)s3)c2c1` (stereo unspecified): the survival is 18% (inactive).

Regarding `COc1ccccc1OCCCn1c(C2CC(=O)N(c3ccc(F)cc3)C2)nc2ccccc21` (stereo unspecified), the survival was 101% (inactive).

With `COCc1nc2ccccc2n1CCOc1cccc(C)c1`, the survival is 53% (inactive).

On to `CCOC(=O)c1c(-c2ccccc2)oc2ccc(NS(=O)(=O)c3ccccc3)cc12`, for which the survival was 7% (active).

With `COC(=O)c1cc2sc(C)cc2n1Cc1ccc(Br)cc1F`, the survival was 76% (inactive).

For the compound `CC1(C)OC(c2ccccc2)CC1=O` (stereo unspecified), the survival is 98% (inactive).

`COc1ccc(-c2nc3ccccc3n2Cc2ccc(C(C)C)cc2)cc1`: the survival was -8% (active).

For the compound `CC(=O)N1CCc2c(sc3c2c(=O)n(-c2cc(Cl)ccc2C)c(=O)n3C)C1`, the survival is 119% (inactive).

For the compound `CCCCNC(=O)c1cc2n(n1)CCCN(Cc1ccc(C)cc1)C2=O`, the survival was 0% (active).

Consider `COc1nc(-c2ccccc2)ccc1-c1noc(C(C)C)n1`, for which the survival was 88% (inactive).

`CCCCN1C(C(=O)c2ccccc2)=C(OC(=O)CC)c2ccccc2S1(=O)=O`: the survival is 0% (active).

Turning to `COC(=O)c1sc(-c2ccccc2)cc1NC(=O)Nc1ccccc1Cl`, the survival was 5% (active).

Regarding `CCOc1ccc(-c2cnc(NCc3cccc(Cl)c3)n2C)cc1`, the survival was 52% (inactive).

For `COc1ccccc1N1CCN(CC(=O)N2CCCC2)CC1`, the survival was 94% (inactive).

In the case of `Cc1ccc2[nH]c(CSc3nnc(NC(=O)c4ccccc4C)s3)cc(=O)c2c1`, the survival was 72% (inactive).

Turning to `Cc1cccc(CNC(=O)Cn2ccc3cc(S(=O)(=O)N4CCCC4)ccc32)c1`, the survival was 69% (inactive).

Take `CCc1ccc(-c2cc(C)no2)cc1S(=O)(=O)Nc1cc(OC)c(OC)c(OC)c1`: the survival is 83% (inactive).

Consider `CCC(CO)NC(=O)C(=O)Nc1c2c(nn1-c1ccc(F)cc1)CSC2` (stereo unspecified), for which the survival was 87% (inactive).

As for `COc1cccc(C(=O)Nc2nc3nc(C)c(Cc4ccccc4)c(=O)n3[nH]2)c1`, the survival is 105% (inactive).

Turning to `Cc1cccc(-c2nc3c4ccccc4nc(NCCc4ccccc4)n3n2)c1`, the survival was 3% (active).

As to `CCCCn1cnc2cc(NC(=O)c3cc(OC)c(OC)c(OC)c3)ccc21`, the survival was 79% (inactive).

Take `Cc1ccccc1C(=O)Nc1sc2c(c1C(=O)N1CCCCC1)CCC(C(C)(C)C)C2` (stereo unspecified): the survival was 1% (active).

Take `Cc1ccc(-n2ncc(C(=O)Nc3ccc4c(c3)OCCO4)c2C2CCN(C(=O)OC(C)(C)C)CC2)cc1C`: the survival was 82% (inactive).

As for `N#CCCCn1c(=O)oc2ccccc21`, the survival is 84% (inactive).

In the case of `CCCCNC(=O)CSc1nc2ccccc2nc1Cc1ccc(Cl)cc1`, the survival is 146% (inactive).

In the case of `Cc1cc(C)cc(-n2c(SCC(=O)N3CCCCC3)nc3c([nH]c4ccccc43)c2=O)c1`, the survival was 78% (inactive).

`COc1ccc(CNC(=O)CN2C(=O)CCn3nc(-c4cn(C)c5ccccc45)cc32)cc1`: the survival was 80% (inactive).

As for `O=C(NCCc1ccccc1)c1cc(-c2ccc(Cl)cc2)on1`, the survival is 101% (inactive).

Consider `COc1ccc(CCNC(=O)c2ccc3c(c2)ncn3-c2ccc(C(C)C)cc2)cc1OC`, for which the survival was 80% (inactive).

Take `CCCCCCn1c(CNC(=O)c2ccccc2)nc2ccccc21`: the survival was 91% (inactive).

For `COC(=O)c1c(C)oc2ccc(N(C(=O)c3ccncc3)S(=O)(=O)c3cc(C)c(C)cc3C)cc12`, the survival was 77% (inactive).

Regarding `COCCn1c(SCC(=O)Nc2sc(C)c(C)c2C#N)nnc1C(C)C`, the survival was 103% (inactive).

For `COCc1[nH]nc2c1C(c1ccccc1C(F)(F)F)C(C#N)=C(N)O2` (stereo unspecified), the survival was 114% (inactive).

Turning to `CCOC(=O)c1sc2ccccc2c1S(=O)(=O)Nc1ccc(C(C)=O)cc1`, the survival was 90% (inactive).

`CCOc1ccccc1NC(=O)Cn1c(=O)ccc2cc(S(=O)(=O)N3CCC(C)CC3)ccc21`: the survival was 65% (inactive).

Regarding `Cc1nn(CC(=O)NCc2ccccc2Cl)c(=O)c2nn(-c3ccccc3)c(C)c12`, the survival was 130% (inactive).

Regarding `COc1ccc(-c2ccc(-c3noc(-c4cc(OC)cc(OC)c4)n3)c(OC)n2)cc1`, the survival was 49% (inactive).

Turning to `O=C(Cc1ccc(Cl)cc1)NC1CC(=O)N(c2ccc3c(c2)OCCO3)C1` (stereo unspecified), the survival is 58% (inactive).

As to `Cc1nn(-c2ccc(F)cc2)c(-n2cccc2)c1C(=O)NCCCN1CCN(c2cccc(Cl)c2)CC1`, the survival is 110% (inactive).

For the compound `CC(=O)Nc1ccc(NS(=O)(=O)c2c(C(=O)N3CCC(C)CC3)c(C)n(C)c2C)cc1`, the survival is -3% (active).

As to `COC(=O)c1ccc(OC)c(Cn2c(=O)n(-c3ccc(C)cc3)c(=O)c3c2cnn3C)c1`, the survival is 76% (inactive).

Turning to `Cc1ccc(C(=O)Nc2ccc(-c3nc4ccccc4s3)c(O)c2)c(C)c1`, the survival was 91% (inactive).

Turning to `O=c1nc2c(-c3ccc(F)cc3Cl)n[nH]n2c2ccccc12`, the survival was 72% (inactive).

`CCOc1ccc(CNC(=O)CCC(=O)N2Cc3ccccc3Oc3ncccc32)cc1`: the survival is 0% (active).

As for `CCc1cccc(NC(=O)c2ccc(NC(=O)N3CCSc4ncccc43)cc2)c1`, the survival is -3% (active).

On to `CCOC(=O)c1c(Nc2ccc(O)cc2)nnc(-c2ccccc2)c1-c1ccccc1`, for which the survival was 96% (inactive).

`COc1ccc(-c2nc(S(=O)(=O)c3ccc(Cl)cc3)c(N3CCCCCC3)o2)cc1`: the survival was 64% (inactive).

`COC(=O)c1ccc(NC(=O)c2cccc3c2C(=O)N(C2CCCCC2)C3)cc1`: the survival was 88% (inactive).

In the case of `CCSc1ncc(Cl)c(C(=O)Nc2ccc(S(=O)(=O)N(C)c3ccccc3)cc2)n1`, the survival was 84% (inactive).

Turning to `COc1cc(NC(=O)C2CCN(c3cnc4ccccc4n3)CC2)cc(OC)c1OC`, the survival was -6% (active).

Consider `Cc1nc(C)c(CC(=O)O)c(=O)[nH]1`, for which the survival was 112% (inactive).

On to `COC(=O)c1ccc(CSc2nc3c([nH]c4ccccc43)c(=O)n2-c2ccc(Cl)cc2)o1`, for which the survival was 121% (inactive).

As for `Cc1ccc(C)c(N2CCN(S(=O)(=O)c3cc(C(=O)Nc4cc(Cl)cc(Cl)c4)ccc3F)CC2)c1`, the survival is 85% (inactive).

As to `Cc1cccc(C)c1OCCn1c(C2CC(=O)N(c3cccc(Cl)c3)C2)nc2ccccc21` (stereo unspecified), the survival is 84% (inactive).

For the compound `CC(C)(C)c1ccc(C(=O)NCC(c2ccco2)S(=O)(=O)c2ccccc2)cc1` (stereo unspecified), the survival was 70% (inactive).

Turning to `CCNc1nc(NCC)nc(N(n2cnnc2)S(=O)(=O)c2ccc(C)cc2)n1`, the survival was 45% (inactive).

For `CCOC(=O)c1c(NC(=O)CCCOc2ccccc2C)sc2c1CCC(C)C2` (stereo unspecified), the survival was 6% (active).

As to `COC(=O)c1cc2c(cc1NC(=O)c1cnn(-c3ccccc3)c1-n1cccc1)OCO2`, the survival is 80% (inactive).

Turning to `O=S(=O)(NCCc1csc2nc(-c3ccccc3)nn12)c1cccs1`, the survival is 81% (inactive).

As to `CS(=O)(=O)c1oc(-c2ccc(F)cc2)nc1S(=O)(=O)c1ccc(Cl)cc1`, the survival was -1% (active).

In the case of `O=C(NCc1nc2ccccc2n1Cc1ccccc1Cl)c1ccccc1`, the survival was 90% (inactive).

Turning to `COCCn1c(SCC(=O)c2ccccc2)nc2cc(C(=O)NC3CCCC3)ccc2c1=O`, the survival is 76% (inactive).

With `COc1ccc(-c2noc(N3CCC(C(=O)N4CCN(c5ccccc5F)CC4)CC3)n2)cc1`, the survival was 108% (inactive).

As for `CCNC(=O)c1c(NC(=O)c2cc(=O)c3ccc(C)c(C)c3o2)sc2c1CCCC2`, the survival is 85% (inactive).

For `CCS(=O)(=O)N1CCC(NC(=O)c2ccccc2Cl)CC1`, the survival was 127% (inactive).

Consider `COCC(=O)Oc1c(Sc2ccc(C)cc2)c(C)nn1C(C)(C)C`, for which the survival was 69% (inactive).

As to `COc1cccc(NC(=O)C2CCCN(c3ncnc4onc(C)c34)C2)c1` (stereo unspecified), the survival is 72% (inactive).

As to `CCOC(=O)C1CCN(c2nc(-c3ccc(Br)cc3)nc3ccccc23)CC1`, the survival was 75% (inactive).

For the compound `COc1ccc(OC)c(CNC(=O)c2ccc(-c3nc(CSc4ccccc4)c(C)o3)cc2)c1`, the survival was 129% (inactive).

As to `Cc1ccc(C2c3c(-c4ccccc4O)n[nH]c3C(=O)N2CCc2ccccc2)cc1` (stereo unspecified), the survival is 58% (inactive).

Turning to `CCC(=O)C1=C(c2ccc(OC)c(OC)c2)N(C(=O)CC)n2c(nnc2-c2ccc(C)cc2)S1`, the survival is 74% (inactive).

On to `COc1cccc(NC(=O)C2CCN(S(=O)(=O)c3ccc4[nH]c5c(c4c3)CCCCC5)CC2)c1`, for which the survival was 84% (inactive).

As for `COc1ccc(Cn2c(SCc3ccc(C(=O)NCCc4ccccc4)cc3)nc3cccnc32)cc1`, the survival was 77% (inactive).

As for `Cc1nc2ccn(Cc3cccs3)c(=O)c2cc1C(=O)NCc1ccccc1`, the survival was 73% (inactive).

On to `CC(C)(C)OC(=O)N1CCC(c2c(C(=O)NCCN3CCOCC3)cnn2-c2ccc(F)cc2F)CC1`, for which the survival was -3% (active).

With `Cc1ccc(S(=O)(=O)CC(=O)N2CCN(c3nc4c(F)cccc4s3)CC2)cc1`, the survival was -6% (active).

As for `Cc1ccsc1CN(Cc1ccco1)C(=O)c1ccc(Cl)cc1`, the survival was 65% (inactive).

As to `CC(=O)Nc1ccc(S(=O)(=O)N2CCN(Cc3ccccc3Cl)CC2)cc1`, the survival was 117% (inactive).

Regarding `CC1CCN(S(=O)(=O)c2ccc3c(ccc(=O)n3CC(=O)Nc3ccc(C(C)C)cc3)c2)CC1`, the survival was -2% (active).

Consider `Cc1ccccc1OCCCn1c(CCNC(=O)C2CCCCC2)nc2ccccc21`, for which the survival was 65% (inactive).

Turning to `Cc1cc(C)c(-c2n[nH]c3c2C(c2ccccc2F)N(CCO)C3=O)c(O)c1` (stereo unspecified), the survival was 83% (inactive).

As for `O=C(Cc1cccs1)NC1CC(=O)N(c2ccc(F)cc2)C1` (stereo unspecified), the survival is 95% (inactive).

With `COC(=O)c1c(NC(=O)/C(C#N)=C/c2ccc(OC)cc2)sc2c1C(C(=O)OC)CC2` (stereo unspecified), the survival is 71% (inactive).

Consider `CCC1CCc2nc3sc(C(=O)Nc4ccc(F)cc4F)c(N)c3cc2C1` (stereo unspecified), for which the survival was 92% (inactive).

With `Cc1sc(NC(=O)COc2ccc(C(C)(C)C)cc2)c(C(=O)OC(C)C)c1C`, the survival was 10% (active).
